The record followed here is PubChem BioAssay (EPA / NIEHS).

Molecules are shown by their SMILES. “And” between values parts separate entries of the source, which are not always exact repeats. Identical values can stand only once. Records with an inconclusive call do not appear. The source made the active and inactive calls. Rule for the calls, unless noted: active = hit-call score of the fitted dose curve at least 0.9, where 1 is the maximum; inactive = score below 0.9.

By AC50 is commonly meant the concentration at which the activity in the assay is half-maximal.

Read-out in one assay: CD69, CD69 (gene 969)
Briefly: BSK_SAg_CD69: BioMAP Diversity Plus: SAg Assay for CD69 Biomarker Activity (AID 2283089).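 For AC50: cell surface CD69 protein quantified by ELISA with fluorescence detection.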 Particulars: primary human HUVEC with PBMC; actives raise or lower the signal. In outline:
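Endothelial/PBMC co-culture; chemical added; 24 h incubation; CD69 ELISA with fluorescence detection; bidirectional fit vs DMSO.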

Read-out in assay [1]: Monocyte Chemoattractant Protein-1 (MCP1), CCL2 (gene 6347)
Briefly: BSK_SAg_MCP1: BioMAP Diversity Plus: SAg Assay for Monocyte Chemoattractant Protein-1 (MCP1) Biomarker Activity (AID 2283090). Particulars: primary human HUVEC with PBMC; actives raise or lower the signal. The gist of the method:
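MCP-1 levels in the endothelial–PBMC SAg co-culture were quantified by ELISA at 24 h post-dosing; both increases and decreases versus DMSO scored. Cytotoxicity monitored by SRB total protein in parallel cultures.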

Read-out in assay [2]: E-selectin (Homo sapiens) (UniProt P16581)
Kind of assay: BSK_SAg_Eselectin: BioMAP Diversity Plus: SAg Assay for Eselectin Biomarker Activity (AID 2283091). The following applies: primary human HUVEC with PBMC; actives raise or lower the signal. In outline: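 Cell-surface E-selectin is read by ELISA at 24 h in the SAg co-culture of HUVEC and PBMC. Curves are fitted in both directions relative to DMSO. Parallel SRB total-protein staining tracks overt toxicity.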

Read-out in assay [3]: Monokine induced gamma interferon (MIG), CXCL9 (gene 4283)
Briefly: BSK_SAg_MIG: BioMAP Diversity Plus: SAg Assay for Monokine induced gamma interferon (MIG) Biomarker Activity (AID 2283092). The following applies: primary human HUVEC with PBMC; actives raise or lower the signal. The gist of the method: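 Measures CXCL9 protein by ELISA in a human vascular primary-cell co-culture (umbilical vein endothelium with PBMC) 24 h after chemical addition. Activity is scored up or down from the DMSO control.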

Assay [4] can be described thus: BSK_SAg_PBMCCytotoxicity: PBMC Cytotoxicity Assessment in the BioMAP Diversity Plus: SAg Assay (AID 2283093).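 For AC50: PBMC superantigen activated with SEB plus TSST-1 one hour after compound addition.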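 Note: PBMC viability measured as Alamar Blue reduction fluorescence at 546/580 nm; fitted both ways against DMSO so a hit may be loss or gain of signal.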 The following applies: primary human HUVEC with PBMC. In outline:
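Compound added to 75,000 PBMC/well for 1 h; SEB and TSST-1 then added at 20 ng/mL final each; 90 h incubation; Alamar Blue 6 h; read 546/580 nm ex/em. Activity fitted bidirectionally relative to DMSO baseline.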

Assay [5] is described as follows: BSK_SAg_Proliferation: Cell Proliferation Assessment in the BioMAP Diversity Plus: SAg Assay (AID 2283095).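 Note: relative cell number as total protein by SRB absorbance in sub-confluent culture.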 Particulars: primary human HUVEC with PBMC. In outline:
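Readout is SRB-stained protein (560 nm) in a primary human HUVEC and PBMC co-culture; sub-confluent cultures are read at 96 h. Activity is fitted bidirectionally using DMSO as baseline.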

A short description of assay [6]: BSK_SAg_SRB: Viability Assessment in the BioMAP Diversity Plus: SAg Assay (AID 2283096).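 Note: cells read one day after compound addition; hits may be either gain or loss of signal compared with DMSO.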 Particulars: primary human HUVEC with PBMC. The gist of the method:
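Total protein by sulforhodamine B staining, 24 h after dosing, in HUVEC–PBMC co-culture; DMSO-referenced bidirectional fitting.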

The target of assay [7] is human CYP2A6, CYP2A6 (gene 1548) (UniProt P11509). Briefly: NVS_ADME_hCYP2A6: NovaScreen (NVS) CYP450-related Enzyme Activity (ADME) Assay for human CYP2A6 (AID 2283099; active = hit-call score of the fitted dose curve at least 0.9, where 1 is the maximum). The gist of the method: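 Compounds screened at 10 uM (duplicate) and, if active, titrated to a 20 uM top concentration against insect-cell-expressed CYP2A6. Loss of fluorescent product signal after 0.5 h, relative to acetonitrile baseline, indicates inhibition.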

The target in assay [8] is human CYP1A1, CYP1A1 (gene 1543) (UniProt P04798). Kind of assay: NVS_ADME_hCYP1A1: NovaScreen (NVS) CYP450-related Enzyme Activity (ADME) Assay for human CYP1A1 (AID 2283100; active = hit-call score of the fitted dose curve at least 0.9, where 1 is the maximum). The gist of the method:
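Chemicals were first tested in duplicate at 10 uM, and those passing a 30% inhibition threshold were rerun as concentration series topping at 20 uM. Fluorescence read-out of recombinant enzyme turnover after 1 h, relative to acetonitrile.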

Assay [9] addresses human CYP2B6, CYP2B6 (gene 1555) (UniProt P20813). Kind of assay: NVS_ADME_hCYP2B6: NovaScreen (NVS) CYP450-related Enzyme Activity (ADME) Assay for human CYP2B6 (AID 2283101; active = hit-call score of the fitted dose curve at least 0.9, where 1 is the maximum). The gist of the method: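 Recombinant protein, specific fluorescent substrate, read at 1 h post-dosing. Primary: single 10 uM, duplicate; follow-up: concentration series. Activity = signal loss vs acetonitrile baseline, with positive and negative controls on every plate.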

For assay [10], the target named is human CYP2C8, CYP2C8 (gene 1558) (UniProt P10632). Kind of assay: NVS_ADME_hCYP2C8: NovaScreen (NVS) CYP450-related Enzyme Activity (ADME) Assay for human CYP2C8 (AID 2283104). In outline:
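Recombinant human CYP2C8 with fluorogenic substrate, 0.5 h, fluorescence intensity; signal loss fitted versus acetonitrile. Screened in duplicate at 10 uM, then actives run in concentration-response up to 20 uM.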

For assay [11], the target named is human CYP2J2, CYP2J2 (gene 1573) (UniProt P51589). Briefly: NVS_ADME_hCYP2J2: NovaScreen (NVS) CYP450-related Enzyme Activity (ADME) Assay for human CYP2J2 (AID 2283106; active = hit-call score of the fitted dose curve at least 0.9, where 1 is the maximum). The gist of the method:
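Cell-free assay of recombinant CYP2J2 with a fluorogenic substrate, read 1 h after dosing; loss of signal versus acetonitrile. Primary screen at 10 uM in duplicate, then concentration-response up to 20 uM for chemicals passing threshold (e.g., 30% inhibition).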

Assay [12] addresses human CYP2C9, CYP2C9 (gene 1559) (UniProt P11712). Briefly: NVS_ADME_hCYP2C9: NovaScreen (NVS) CYP450-related Enzyme Activity (ADME) Assay for human CYP2C9 (AID 2283108; active = hit-call score of the fitted dose curve at least 0.9, where 1 is the maximum). In outline:
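Fluorescence readout of CYP2C9 activity (SF9-expressed human enzyme) at 0.75 h. The primary screen used 10 uM in duplicate, with concentration-response follow-up for actives; acetonitrile was the negative control.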

The target in assay [13] is Cytochrome P450 3A4 (Homo sapiens) (UniProt P08684). Briefly: NVS_ADME_hCYP3A4: NovaScreen (NVS) CYP450-related Enzyme Activity (ADME) Assay for human CYP3A4 (AID 2283110; active = hit-call score of the fitted dose curve at least 0.9, where 1 is the maximum). The gist of the method: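 Compounds were first screened in duplicate at 10 uM against recombinant CYP3A4 produced in insect cells, then actives were run in concentration series. Enzyme activity was measured by fluorescence after 0.33 hour, with acetonitrile as baseline.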

Assay [14] has as its target Cytochrome P450 2C19 (Homo sapiens) (UniProt P33261). Briefly: NVS_ADME_hCYP2C19: NovaScreen (NVS) CYP450-related Enzyme Activity (ADME) Assay for human CYP2C19 (AID 2283113; active = hit-call score of the fitted dose curve at least 0.9, where 1 is the maximum;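 for AC50: potency for inhibition seen as loss of fluorescent signal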). In outline:
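Compounds first screened in duplicate at 10 uM, then confirmed in concentration series. Insect-cell-expressed human CYP2C19 turned over a fluorogenic substrate, and fluorescence was read after 1 h. Inhibition taken as signal loss relative to acetonitrile.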

Read-out in assay [15]: Interleukin-8 (IL8), CXCL8 (gene 3576)
Briefly: BSK_SAg_IL8: BioMAP Diversity Plus: SAg Assay for Interleukin-8 (IL8) Biomarker Activity (AID 2283094). Particulars: primary human HUVEC with PBMC; actives raise or lower the signal. In outline: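 In this co-culture of human umbilical vein endothelium with peripheral blood mononuclear cells, IL-8 is assayed by ELISA at 24 h. DMSO serves as baseline for bidirectional curve fitting.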

The target in assay [16] is rat CYP1A2, Cyp1a2 (gene 24297) (UniProt P04799). Briefly: NVS_ADME_rCYP1A2: NovaScreen (NVS) CYP450-related Enzyme Activity (ADME) Assay for rat CYP1A2 (AID 2283115; active = hit-call score of the fitted dose curve at least 0.9, where 1 is the maximum). In outline:
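Cell-free recombinant rat enzyme with fluorogenic substrate, read by fluorescence intensity 1 hour after dosing. Loss of signal versus acetonitrile negative control; primary screen at 10 uM in duplicate, actives followed in concentration series.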

Assay [17] addresses human CYP19A1, CYP19A1 (gene 1588) (UniProt P11511). Kind of assay: NVS_ADME_hCYP19A1: NovaScreen (NVS) CYP450-related Enzyme Activity (ADME) Assay for human CYP19A1 (AID 2283098; active = hit-call score of the fitted dose curve at least 0.9, where 1 is the maximum;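 note: potency for inhibitors seen as loss of fluorescent enzyme signal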). In outline:
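Biochem, cell-free; recombinant enzyme + specific substrate; fluorescence intensity at 0.5 h post-dose; 10 uM duplicate primary, conc. series for actives; acetonitrile = negative control/baseline; positive and negative controls on every plate.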

Assay [18] deals with human CYP2D6, CYP2D6 (gene 1565) (UniProt P10635). Briefly: NVS_ADME_hCYP2D6: NovaScreen (NVS) CYP450-related Enzyme Activity (ADME) Assay for human CYP2D6 (AID 2283107; active = hit-call score of the fitted dose curve at least 0.9, where 1 is the maximum). In outline: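 Fluorescence readout of recombinant CYP2D6 (insect-cell derived) activity after 1 h incubation with test chemical. Acetonitrile served as baseline, loss-of-signal direction. Single-concentration duplicate screening at 10 uM preceded concentration-response retesting.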
Chain of human CYP2D6, CYP2D6 (gene 1565) (P10635 whole entry, looked up): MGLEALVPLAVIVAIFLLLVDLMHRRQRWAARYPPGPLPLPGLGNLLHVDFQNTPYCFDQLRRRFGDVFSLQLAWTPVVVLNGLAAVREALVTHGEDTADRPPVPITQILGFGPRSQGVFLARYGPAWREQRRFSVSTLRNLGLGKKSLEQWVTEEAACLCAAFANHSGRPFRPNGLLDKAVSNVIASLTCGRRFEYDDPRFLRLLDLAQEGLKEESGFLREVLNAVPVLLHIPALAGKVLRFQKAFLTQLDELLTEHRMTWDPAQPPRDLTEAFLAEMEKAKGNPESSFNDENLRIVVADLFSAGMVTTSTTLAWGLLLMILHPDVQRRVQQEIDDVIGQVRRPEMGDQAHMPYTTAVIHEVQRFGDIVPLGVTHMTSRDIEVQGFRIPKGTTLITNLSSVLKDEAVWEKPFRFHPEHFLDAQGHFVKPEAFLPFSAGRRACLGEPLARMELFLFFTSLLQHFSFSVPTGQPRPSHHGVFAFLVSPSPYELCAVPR

Chain of E-selectin (Homo sapiens) (P16581 whole entry, looked up): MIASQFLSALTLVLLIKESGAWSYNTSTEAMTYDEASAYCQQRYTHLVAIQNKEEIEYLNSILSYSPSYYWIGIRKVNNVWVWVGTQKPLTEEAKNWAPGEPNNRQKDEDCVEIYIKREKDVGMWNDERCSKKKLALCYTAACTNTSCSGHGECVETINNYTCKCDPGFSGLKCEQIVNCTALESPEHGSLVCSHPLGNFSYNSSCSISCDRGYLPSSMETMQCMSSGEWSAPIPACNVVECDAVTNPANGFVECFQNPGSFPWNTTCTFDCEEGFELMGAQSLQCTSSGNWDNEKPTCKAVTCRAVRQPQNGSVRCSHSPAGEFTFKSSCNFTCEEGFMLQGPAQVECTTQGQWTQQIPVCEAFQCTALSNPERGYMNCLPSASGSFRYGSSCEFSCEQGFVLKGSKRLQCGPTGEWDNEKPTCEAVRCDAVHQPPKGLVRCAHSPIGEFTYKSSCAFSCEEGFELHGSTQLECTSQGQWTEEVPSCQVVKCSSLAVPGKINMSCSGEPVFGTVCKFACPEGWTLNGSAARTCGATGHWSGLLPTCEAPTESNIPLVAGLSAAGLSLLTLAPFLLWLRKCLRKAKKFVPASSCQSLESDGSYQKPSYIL
Chain of human CYP2C9, CYP2C9 (gene 1559) (P11712 whole entry, looked up): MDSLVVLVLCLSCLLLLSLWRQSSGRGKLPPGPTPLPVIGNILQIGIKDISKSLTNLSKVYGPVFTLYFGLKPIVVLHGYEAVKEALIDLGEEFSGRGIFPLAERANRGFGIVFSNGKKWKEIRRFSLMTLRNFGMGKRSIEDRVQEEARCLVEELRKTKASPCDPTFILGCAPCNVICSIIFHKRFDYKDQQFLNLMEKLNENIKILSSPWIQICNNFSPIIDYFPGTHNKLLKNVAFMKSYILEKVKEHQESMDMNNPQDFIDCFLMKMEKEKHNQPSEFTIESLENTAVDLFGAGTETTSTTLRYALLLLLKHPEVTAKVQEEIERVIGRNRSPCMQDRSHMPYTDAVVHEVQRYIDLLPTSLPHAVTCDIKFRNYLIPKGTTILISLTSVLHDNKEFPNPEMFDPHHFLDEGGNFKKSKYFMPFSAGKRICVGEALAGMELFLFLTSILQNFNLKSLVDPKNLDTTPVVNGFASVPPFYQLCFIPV
Chain of human CYP2A6, CYP2A6 (gene 1548) (P11509 whole entry, looked up): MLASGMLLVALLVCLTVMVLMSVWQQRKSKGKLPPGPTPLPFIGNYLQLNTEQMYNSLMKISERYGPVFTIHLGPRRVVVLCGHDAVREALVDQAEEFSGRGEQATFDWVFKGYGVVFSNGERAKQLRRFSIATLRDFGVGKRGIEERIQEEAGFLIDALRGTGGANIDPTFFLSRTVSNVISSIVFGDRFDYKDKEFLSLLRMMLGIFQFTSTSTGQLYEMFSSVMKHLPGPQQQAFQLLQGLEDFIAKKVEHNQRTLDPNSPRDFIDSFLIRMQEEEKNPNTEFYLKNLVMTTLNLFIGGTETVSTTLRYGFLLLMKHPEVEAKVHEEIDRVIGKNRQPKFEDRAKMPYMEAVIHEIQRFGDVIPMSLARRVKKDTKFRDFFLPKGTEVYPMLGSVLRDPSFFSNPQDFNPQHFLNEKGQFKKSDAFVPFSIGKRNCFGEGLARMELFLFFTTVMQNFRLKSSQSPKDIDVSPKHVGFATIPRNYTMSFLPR
Chain of human CYP2J2, CYP2J2 (gene 1573) (P51589 whole entry, looked up): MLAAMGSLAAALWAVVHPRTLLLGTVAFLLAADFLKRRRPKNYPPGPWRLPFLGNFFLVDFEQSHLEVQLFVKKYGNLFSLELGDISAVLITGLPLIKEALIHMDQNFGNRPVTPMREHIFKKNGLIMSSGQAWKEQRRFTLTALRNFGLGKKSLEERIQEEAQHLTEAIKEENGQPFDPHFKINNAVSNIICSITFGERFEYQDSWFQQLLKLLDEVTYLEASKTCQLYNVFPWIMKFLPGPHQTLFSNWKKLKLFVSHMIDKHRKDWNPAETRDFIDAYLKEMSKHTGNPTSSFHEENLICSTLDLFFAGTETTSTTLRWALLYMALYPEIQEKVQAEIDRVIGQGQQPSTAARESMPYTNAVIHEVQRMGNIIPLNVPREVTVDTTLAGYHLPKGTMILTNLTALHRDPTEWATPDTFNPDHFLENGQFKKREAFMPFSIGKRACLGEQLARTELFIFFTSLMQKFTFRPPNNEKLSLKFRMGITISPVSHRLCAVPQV
Chain of human CYP2B6, CYP2B6 (gene 1555) (P20813 whole entry, looked up): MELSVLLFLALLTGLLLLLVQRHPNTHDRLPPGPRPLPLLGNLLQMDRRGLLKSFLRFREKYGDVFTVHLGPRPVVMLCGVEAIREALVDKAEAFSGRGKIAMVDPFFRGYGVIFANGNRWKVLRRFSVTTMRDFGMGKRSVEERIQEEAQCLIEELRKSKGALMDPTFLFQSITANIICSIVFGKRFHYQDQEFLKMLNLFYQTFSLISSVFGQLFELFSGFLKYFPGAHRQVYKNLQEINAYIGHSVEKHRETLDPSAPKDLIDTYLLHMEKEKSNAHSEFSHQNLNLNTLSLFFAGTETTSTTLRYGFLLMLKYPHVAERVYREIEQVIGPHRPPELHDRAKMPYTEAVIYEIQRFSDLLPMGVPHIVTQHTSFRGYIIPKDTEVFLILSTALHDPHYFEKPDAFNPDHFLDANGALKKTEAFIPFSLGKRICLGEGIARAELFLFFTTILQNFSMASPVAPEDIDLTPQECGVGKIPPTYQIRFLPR
Chain of human CYP1A1, CYP1A1 (gene 1543) (P04798 whole entry, looked up): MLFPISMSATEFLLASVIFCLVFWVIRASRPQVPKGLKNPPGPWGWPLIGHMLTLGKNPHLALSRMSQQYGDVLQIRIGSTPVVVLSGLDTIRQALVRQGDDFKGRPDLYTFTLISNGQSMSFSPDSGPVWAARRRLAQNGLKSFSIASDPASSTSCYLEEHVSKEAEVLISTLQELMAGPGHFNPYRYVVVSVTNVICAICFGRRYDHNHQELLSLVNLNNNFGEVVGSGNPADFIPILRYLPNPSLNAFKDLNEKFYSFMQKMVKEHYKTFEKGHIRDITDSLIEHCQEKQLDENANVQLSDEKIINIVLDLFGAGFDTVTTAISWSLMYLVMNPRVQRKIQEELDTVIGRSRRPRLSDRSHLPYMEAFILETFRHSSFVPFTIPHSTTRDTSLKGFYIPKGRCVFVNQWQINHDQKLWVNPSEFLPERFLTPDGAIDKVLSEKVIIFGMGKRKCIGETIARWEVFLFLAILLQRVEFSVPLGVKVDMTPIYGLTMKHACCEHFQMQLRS
Chain of rat CYP1A2, Cyp1a2 (gene 24297) (P04799 whole entry, looked up): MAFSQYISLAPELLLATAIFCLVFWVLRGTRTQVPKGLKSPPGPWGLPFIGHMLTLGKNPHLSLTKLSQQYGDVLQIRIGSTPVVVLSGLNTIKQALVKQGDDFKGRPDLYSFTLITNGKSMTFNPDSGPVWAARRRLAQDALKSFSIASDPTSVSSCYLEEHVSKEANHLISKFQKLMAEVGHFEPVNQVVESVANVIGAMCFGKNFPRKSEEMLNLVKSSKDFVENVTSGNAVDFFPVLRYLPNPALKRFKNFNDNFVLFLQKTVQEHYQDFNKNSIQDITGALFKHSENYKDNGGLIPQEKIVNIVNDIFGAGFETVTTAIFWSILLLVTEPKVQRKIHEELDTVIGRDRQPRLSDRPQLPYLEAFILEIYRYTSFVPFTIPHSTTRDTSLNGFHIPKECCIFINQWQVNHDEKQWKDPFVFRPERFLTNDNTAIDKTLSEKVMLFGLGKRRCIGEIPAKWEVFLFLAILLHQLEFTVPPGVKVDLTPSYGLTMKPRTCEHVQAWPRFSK
Chain of Cytochrome P450 3A4 (Homo sapiens) (P08684 whole entry, looked up): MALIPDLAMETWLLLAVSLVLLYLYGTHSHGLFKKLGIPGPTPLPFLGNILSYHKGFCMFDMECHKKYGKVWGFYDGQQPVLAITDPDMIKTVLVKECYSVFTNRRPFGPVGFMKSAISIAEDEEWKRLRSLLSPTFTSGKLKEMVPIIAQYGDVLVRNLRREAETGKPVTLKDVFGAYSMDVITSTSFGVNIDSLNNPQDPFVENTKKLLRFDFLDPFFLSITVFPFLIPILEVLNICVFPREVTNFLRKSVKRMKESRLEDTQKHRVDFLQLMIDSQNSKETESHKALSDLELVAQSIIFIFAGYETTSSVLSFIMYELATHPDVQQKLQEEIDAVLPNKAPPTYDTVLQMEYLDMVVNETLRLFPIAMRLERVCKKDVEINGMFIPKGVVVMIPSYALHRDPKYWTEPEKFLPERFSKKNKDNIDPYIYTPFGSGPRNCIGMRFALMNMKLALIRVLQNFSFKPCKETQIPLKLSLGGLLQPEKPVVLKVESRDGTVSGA

As for `OC(c1ccc(Cl)cc1)(c1cncnc1)c1ccccc1Cl` (centres undefined), the AC50 was 14.2 µM (active) in the assay with CD69, CD69 (gene 969); 25.5 µM (active) in assay [1]; 26.5 µM (active) in [2]; 32.9 µM (active) in assay [3]; 3.45 µM (active) in assay [4]; 11.7 µM (active) in [5]. The AC50 in [6] was 29.3 µM (active); in [7], 2.37 µM (active); in assay [8], 8.07 µM (active); in [9], 5.75 µM (active); in assay [10], 10 µM (active); in assay [11] it was 2.26 µM (active). Also, the values for the AC50 in [12], in [13] and in assay [14] were 2.35 µM (active), 3.87 µM (active) and 0.136 µM (active), respectively.
`CC1=C(C(=O)Nc2ccccc2)SCCO1`: the outcome with CD69, CD69 (gene 969) is “inactive”; in [1] it was “inactive”; in [2], “inactive”; in [3], “inactive”; in [4], “inactive”; in assay [15], “inactive”. In addition, the outcome in [6] and in assay [16] was inactive.
With `CCCC1COC(Cn2cncn2)(c2ccc(Cl)cc2Cl)O1` (centres undefined), the outcome with CD69, CD69 (gene 969) was “inactive”; in assay [1], “inactive”; in [2] it was “inactive”; in assay [3], “inactive”; in [4] it was “inactive”; in assay [15], “inactive”. Further, the outcome in [6], in assay [7] and in [11] was inactive. The concentration at half-maximal activity (AC50) in assay [17] was 2.04 µM (active); in [8], 7.82 µM (active); in assay [9] it was 2.78 µM (active); in assay [18] it was 13.9 µM (active); in [12] it was 1.65 µM (active) and 4.57 µM (active); in assay [14], 0.721 µM (active).
Turning to `CC(C)Oc1cc(-n2nc(C(C)(C)C)oc2=O)c(Cl)cc1Cl`, the concentration at half-maximal activity (AC50) is 30.7 µM (active) in the assay with CD69, CD69 (gene 969); 29.9 µM (active) in [1]; 30.3 µM (active) in [2]; 31.9 µM (active) in [3]; 34.4 µM (active) in assay [4]; 31.2 µM (active) in assay [15]. Moreover, the concentration at half-maximal activity (AC50) in assay [6] was 30.5 µM (active). For the same compound, in assay [14], the outcome was inactive.
Consider `COc1nc(C)nc(NC(=O)NS(=O)(=O)c2ccccc2Cl)n1`, for which the outcome is “inactive” in the assay with CD69, CD69 (gene 969); “inactive” in assay [1]; “inactive” in assay [2]; “inactive” in assay [3]; “inactive” in assay [4]; “inactive” in assay [15]. The result in assay [6] and in [18] was inactive.
